Screening data: PubChem, National Center for Advancing Translational Sciences (NCATS)
Rango release inh: inhibitors of RanGTP-induced Rango-importin beta complex dissociation; O95149+P62826; Potency, µM (series often up to 46.1 µM), for inactives: at the top dose activity change, negative = inhibition; actives 0.071% (n = 340,000); Biochemical FRET Rango-importin beta, RanGTP-induced dissociation; calls by dose curve; further: % of control where 0% means no effect; nearly all actives have a fitted effect of over 45% in size
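Compounds preincubate 5 min with complex of recombinant Rango and importin beta in PBS with 1 mM DTT. Ran (0.6 uM) loaded with 2 mM GTP plus 0.2 uM RCC1 starts dissociation; FRET is recorded 45 min later.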
aSyn yeast inh: inhibitors of alpha-synuclein toxicity in yeast; Yeast expressing alpha-synuclein, growth rescue, BacTiter-Glo, 24 h; Potency, µM (highest dose often 46.1 µM), without a hit: top-dose growth rescue (activation), most hits filed as activators; actives 0.14% (n = 370,000); AID 652106; further: % of control where 0% means no effect; nearly all actives have a fitted effect of over 65% in size
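Rescue of yeast growth: cells expressing toxic alpha-synuclein, induced in galactose at OD600 0.02, incubated with compound 24 h at 30 C. ATP luminescence quantified growth; inhibitors of toxicity appear as activators.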
ASM inhibitor: blocks human secretory acid sphingomyelinase | P17405 | placental ASM, HMU-PC fluorogenic substrate, 60 min | Potency, µM (doses to about 57.5 µM), for inactives: top-dose activity change, negative = inhibition, actives largely listed as inhibitors | actives 0.006% (n = 340,000) | AID 504937
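Human placenta-derived ASM enzyme was preincubated with compound for 10 minutes at room temperature, then given fluorogenic substrate HMU-PC0 (9 uM final) for 60 minutes at 37 °C; a pH 10 stop preceded fluorescence reading at Ex 386/Em 447 nm.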
Rango complex inh: prevents formation of the Rango-importin beta complex | actives 0.031% (n = 340,000) | Q14974 | Rango CFP/YFP FRET sensor + importin beta, 45 min | Potency, µM (series often up to 92.2 µM), without a hit: at the highest dose inhibition of complex formation; calls by dose curve;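 further: 0% = DMSO wells and 100% = buffer wells lacking importin beta; nearly all actives have a fitted effect of over 15% in size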
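Inhibition scored from the CFP 486 nm/YFP 530 nm FRET ratio 45 min after adding 0.125 microM importin beta to 50 nM Rango biosensor preincubated 5 min with compound (room temperature, PBS with DTT, Tween-20, BSA). No-importin wells as positive control.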
TDP43 rescue: TDP-43 toxicity inhibition in yeast; TDP-43 expressing yeast growth rescue, BacTiter-Glo, 24 h; Potency, µM (titrated, usually from 46.1 µM), for inactives: at the top dose growth rescue (activation), actives largely listed as activators; actives 1.8% (n = 410,000); AID 652104; further: % of control where 0% means no effect; nearly all actives have a fitted effect of over 50% in size
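Readout is BacTiter-Glo luminescence of cell growth, so inhibitors register as activators. TDP-43-expressing yeast at OD600=0.02 in galactose medium, after raffinose pregrowth to mid-log, were incubated with compound for 24 hr at 30 deg C.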
Abeta yeast res: restores growth of yeast expressing A-beta42 peptide; Potency, µM (series often up to 46.1 µM), usual class: activators; AID 1347071; actives 0.063% (n = 410,000); yeast expressing A-beta42, growth rescue, OD600, 48 h; response scale: 0% DMSO, 100% iron-clioquinol control; further: nearly all actives have a fitted effect of over 55% in size
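Yeast growth medium received pinned compounds, then yeast cells expressing toxic A-beta were added; plates incubated at 30 C for 48 hr. Growth read as absorbance at 600 nm, normalized to DMSO and equimolar FeCl3 plus clioquinol controls.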
An asterisk follows results filed as active; i = inactive; ? = inconclusive; . = not tested or not shown; [ ] = remark or other dose. Rows were chosen to be rich in hits. Some 2% of all compounds tested hit in one or more screens of this group. Unless noted, the call rests on the fitted dose curve; in most records, active means well fitted curve in the direction sought with a large enough effect; inconclusive means small, poorly fitted or top-dose-only effect, or another doubt; inactive means no such curve, though single readings can be large; an effect the other way counts as inactive or inconclusive. Potency means the concentration at half of the fitted maximal effect.

SMILES	Rango release inh	aSyn yeast inh	ASM inhibitor	Rango complex inh	TDP43 rescue	Abeta yeast res
COc1cc(OC)c(C#N)c(S(=O)(=O)Cc2ccccc2)c1	-6%	0%	-4%	3%	-7%	i
CCOc1ccc(NS(=O)(=O)c2ccc3[nH]c4c(c3c2)CCCC4)cc1	.	.	.	.	0%	i
CCOc1ccc(Nc2ncnc3c2nc2n3CCCCC2)cc1	.	.	.	.	13µM*	i
O=c1c2ccccc2ncn1CCCSc1ccccc1	10%	13%	-3%	1%	13µM*	i
Cc1cc(Cl)ccc1OCC(=O)Nc1ccccc1N1CCOCC1	5%	2%	-1%	0%	13µM*	i
Cc1cccc(Nc2c(-c3ccsc3)nc3nc(C)cc(C)n23)c1	.	.	.	.	19%	i
CCOC(=O)c1cccc(NC(=O)Cn2c(=O)nc(-c3ccccc3F)c3cc(Cl)ccc32)c1	.	.	.	.	?	i
Cc1ccc(Nc2nc(N)c([N+](=O)[O-])c(N3CCOCC3)n2)cc1C	18%	9%	-7%	1%	18µM*	?
Cc1ccccc1CSc1ccc(-c2cccs2)nn1	.	.	.	.	-10%	i
C/C(=N\Nc1ccc(F)cc1F)c1ccccc1O	2%	2%	-5%	0%	13µM*	i
O=S(=O)(Nc1ccc(Cl)cn1)c1ccc(Cl)cc1	-2%	6%	-2%	-2%	11µM*	i
Cc1ccc(Cl)c2sc(N3CCN(C(=O)c4ccco4)CC3)nc12	-7%	13%	-9%	-2%	29%	i
Nc1cc(Cl)ccc1CN1C(=O)c2ccccc2C1=O	.	-19%	.	.	19%	i
O=[N+]([O-])c1ccc(Nc2nc(N/N=C\c3ccc4c(c3)OCO4)nc(N3CCCCC3)n2)cc1	3%	-4%	-5%	-1%	11µM*	?
COc1ccc(C(=O)NCC(c2ccc(N(C)C)cc2)N2CCc3ccccc32)cc1OC (stereo not given)	.	.	.	.	17%	i
C=CCOC(=O)c1cn(CC)c2nc(C)ccc2c1=O	5%	-3%	-1%	1%	?	i
Cc1ccc(F)cc1C(=O)N1CCCC(c2cc(C(=O)Nc3ccccc3)no2)C1 (stereo not given)	.	?	.	.	35µM*	i
CCOc1ccc(CCNC(=O)NCc2noc3ccc(C)cc23)cc1	.	.	.	.	23%	i
COC1=C(Nc2ccc(C)cc2)C(=O)c2ccccc2C1=O	1%	-16%	-9%	0%	10µM*	i
COc1cc(/C=C/C(=O)c2ccccc2O)cc(OC)c1OC	-10%	13%	?	1%	16µM*	i
Cc1ccc(NC(=O)c2cc3c([nH]c2=O)CC(c2ccccc2)CC3=O)cc1 (stereo not given)	.	10%	.	.	.	.
CCOc1ccc(C(=O)O/N=C(\N)c2ccccn2)cc1	-4%	-48%	-1%	2%	13µM*	i
O=C(COC(=O)C1CCN(c2ccc(C(F)(F)F)cn2)CC1)NCc1ccccc1	-6%	0%	-5%	0%	22µM*	i
Fc1ccc(-c2nc(-c3c[nH]c4ccccc34)cs2)cc1	.	-24%	.	.	.	.
Cc1cc(C(=O)N/N=C/c2cccc(OC(=O)c3cccc(Br)c3)c2)n[nH]1	20%	-1%	-8%	4%	?	i
SMILES	Rango release inh	aSyn yeast inh	ASM inhibitor	Rango complex inh	TDP43 rescue	Abeta yeast res
COC1=C(Nc2ccccc2)C(=O)c2ccccc2C1=O	-1%	0%	-9%	0%	13µM*	i
O=C(Oc1cc2oc(=O)c3c(c2cc1Cl)CCCC3)c1cccs1	8.2µM*[inhibitor]	2%	i	?	-22%	i
COc1ccc(C(=O)N2C=Cc3ccccc3C2C#N)cc1 (stereo not given)	.	7%	.	.	16µM*	i
CCc1cc(-c2onc(C)c2-c2cscn2)c(O)cc1OC	0%	?	-3%	-1%	18µM*	i
COc1ccc(C(=O)c2oc3ccc(OC)cc3c2N)cc1	?	1%	36%	?	11µM*	i
CC1C=Cc2ccccc2N1C(=O)c1ccccc1 (stereo not given)	2%	5%	-1%	-1%	-2%	i
O=C(NCCc1csc(-c2ccccc2)n1)c1c(F)cccc1Cl	11%	0%	1%	0%	13µM*	i
Cc1cc(C(=O)Nc2c(F)cc(F)cc2Br)cs1	15%	14%	1%	-1%	13µM*	i
COc1cccc(-n2c(SCC(=O)N3CCc4ccccc43)nc3c([nH]c4ccccc43)c2=O)c1	.	3%	.	.	24%	i
Nc1nc[nH]c(=O)c1N	.	-3%	.	.	.	.
COc1ccc(OC)c(NC(=O)CSc2cn(CC(=O)N3CCOCC3)c3ccccc23)c1	.	.	.	.	17%	i
O=C(CNc1ccc(Cl)cc1)c1ccc(Br)cc1	25%	7%	1%	1%	18%	i
CC(C)Oc1cc(F)ccc1-c1cc(C(=O)NCC2CCCCC2)[nH]n1	.	-22%	.	.	18µM*	i
O=S(=O)(NCc1ccccc1)c1ccc(F)cc1Br	0%	0%	6%	-1%	18%	i
CCOC(=O)N1CCN(Cc2nc3cc(NC(=O)C(C)C)ccc3n2C(C)C)CC1	.	.	.	.	-25%	i
Cc1oc2ncn(C)c(=O)c2c1C(=O)NCCCN1CCCC(C)C1 (stereo not given)	.	.	.	.	9%	i
COc1cc(-c2nnc(SCc3c(F)cccc3Cl)o2)cc(OC)c1OC	-12%	1%	-17%	5%	?	i
C[C@@]12CCC3[C@@](CCC4[C@@]3(C)CCC[C@@]4(C)C(=O)O)(CC1=O)C2 (stereo not given in full)	4%	5%	-8%	0%	20µM*	i
COc1cc(CCC(=O)Nc2ccc(Cl)c(C(F)(F)F)c2)cc(OC)c1OC	?	-6%	-7%	3%	20%	i
CC(C)(C)c1ccc(/C=N/NC(=S)NCc2ccccc2)cc1	-3%	0%	-2%	4%	7%	i
O=C(c1ccc2c(c1)N(Cc1ccc(F)cc1)C(=O)c1ccccc1S2(=O)=O)N1CCCC1	.	.	.	.	9%	i
COc1ccc(-c2nc(S(=O)(=O)c3ccc(Cl)cc3)c(NCc3ccccc3)o2)cc1	.	.	.	.	0%	i
Oc1ccc(Br)cc1-c1ccn[nH]1	0%	-7%	-1%	0%	13µM*	i
Cc1ccc(C(=O)O/N=C(\N)c2ccccn2)cc1	9%	-49%	1%	4%	?	i
O=C(NCc1cccc(Cl)c1)c1ccc(-n2cncn2)c2ccoc12	.	3%	.	.	35µM*	i
CC(Oc1cccnc1[N+](=O)[O-])C(=O)Nc1cccc(Cl)c1 (stereo not given)	-10%	-1%	-1%	-2%	16µM*	i
